Measurements reported in PubChem BioAssay (Tox21).
Records with an inconclusive call do not appear. Entries that show only a call come without a potency. Activity calls are given as the source filed them. Calls follow the shape of the dose curve; as a rule, active = well fitted cell-killing curve with a large enough effect in the repeat runs; inconclusive = weak or mixed curves, or effect the other way; inactive = flat fitted curve, though single readings scatter.

Assays:
[1] = cAMP Responsive Elements (CRE) small molecule antagonists, cell-based qHTS assay: qHTS cell viability counter screen (AID 2060913); also: nearly all actives have a fitted effect of over 40% in size
Method in brief: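 CRE-bla HEK293T cells (2,000/well, 18 h) given compound plus NKH477 0.25 uM final for 3 h at 37C; viability counter-screen by CellTiter-Glo luminescence in same wells after 30 min.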

[2] = cAMP Responsive Elements (CRE) small molecule agonists, cell-based qHTS assay: qHTS cell viability counter screen (AID 2060914); also: nearly all actives have a fitted effect of over 50% in size
Method in brief: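 Cytotoxicity was measured as ATP luminescence (CellTiter-Glo, 30 min at room temperature) in the same wells as the CRE-bla FRET read-out. HEK293T CRE-bla cells had 3 h compound exposure at 37C/5% CO2.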

| Structure (SMILES) | Potency [1] | Potency [2] | viability change, negative = cytotoxic [1] | activity change, negative = cytotoxicity [2] |
| --- | --- | --- | --- | --- |
| C#C[C@]1(O)CC[C@H]2[C@@H]3CCc4cc(OC)ccc4[C@H]3CC[C@@]21C | inactive | inactive |  |  |
| CCCCCCOC(=O)c1ccccc1 | inactive | inactive |  |  |
| CCCCCCCCOS(=O)(=O)O | inactive | inactive |  |  |
| CCCN[C@H]1CCc2nc(N)sc2C1 | inactive | inactive |  |  |
| N#CSCSc1nc2ccccc2s1 | inactive | inactive |  |  |
| C1=COCCC1 | inactive | inactive |  |  |
| Cc1cccc(OCCOc2cccc(C)c2)c1 | inactive | inactive |  |  |
| CCCC(=O)OC(C)(C)Cc1ccccc1 | inactive | inactive |  |  |
| CCN(CC)CCc1nc(-c2ccccc2)no1 | inactive | inactive |  |  |
| O=c1[nH]cnc2c1ncn2[C@H]1CC[C@@H](CO)O1 | inactive | inactive |  |  |
| Nc1ccc2cc(S(=O)(=O)O)cc(O)c2c1 | inactive | inactive |  |  |
| CN(C)CCCCl | inactive | inactive |  |  |
| COC(C)OC | inactive | inactive |  |  |
| CCC(O)OC(O)CC (configuration not stated) | inactive | inactive |  |  |
| C1C[C@@H]2[C@H]3CC[C@H](C3)[C@@H]2C1 | inactive | inactive |  |  |
| O=S(=O)(O)c1ccccc1O | inactive | inactive |  |  |
| CCNc1nc(N)nc(Cl)n1 | inactive | inactive |  |  |
| CN(C)C(=O)NC1(c2ccccc2)CCN(CC[C@@]2(c3ccc(F)c(F)c3)CN(C(=O)c3ccccc3)CCO2)CC1 | inactive | inactive |  |  |
| CC(CCC(=O)O)(c1ccc(O)cc1)c1ccc(O)cc1 | inactive | inactive |  |  |
| C#Cc1cccc(Nc2ncnc3cc(OCCOC)c(OCCOC)cc23)c1 | inactive | inactive |  |  |
| NC(=O)CCCCC1CCSS1 (configuration not stated) | inactive | inactive |  |  |
| Nc1nc(F)nc2c1ncn2[C@@H]1O[C@H](CO)[C@@H](O)[C@@H]1O | inactive | inactive |  |  |
| C=CC(=O)OCCCCCCCC | inactive | inactive |  |  |
| NC(=O)NC(=O)Cc1ccccc1 | inactive | inactive |  |  |

| Structure (SMILES) | Potency [1] | Potency [2] | viability change, negative = cytotoxic [1] | activity change, negative = cytotoxicity [2] |
| --- | --- | --- | --- | --- |
| Nc1c2c(nc3c1CCC3)CCCC2 | inactive | inactive |  |  |
| CCCCCC(=O)OCC | inactive | inactive |  |  |
| COc1ccccc1OCC(O)CO (configuration not stated) | inactive | inactive |  |  |
| CCCCCCCCCCCCCCN(CCO)CCO | inactive | inactive |  |  |
| CO[Si](C)(OC)OC | inactive | inactive |  |  |
| Cc1nc2ccccn2c(=O)c1CCN1CCC(C(=O)c2ccc(F)cc2)CC1 | inactive | inactive |  |  |
| Nc1nc2c(ncn2CCC(CO)CO)c(=O)[nH]1 | inactive | inactive |  |  |
| CO[Si](CCCNCCC[Si](OC)(OC)OC)(OC)OC | inactive | inactive |  |  |
| CN/C(=C\[N+](=O)[O-])NCCSCc1csc(CN(C)C)n1 | inactive | inactive |  |  |
| CCN(CC)CCNc1ccc(CNC=O)c2sc3ccc(OC)cc3c(=O)c12 | inactive | inactive |  |  |
| COc1cc(C(=S)N2CCOCC2)ccc1O | inactive | inactive |  |  |
| C[C@@H](O)[C@H]1C(=O)N2C(C(=O)O)=C(S[C@@H]3CN[C@H](CNS(N)(=O)=O)C3)[C@H](C)[C@H]12 | inactive | inactive |  |  |
| CC1CCCC1 | inactive | inactive |  |  |
| CCCc1ncc(C(=O)O)s1 | inactive | inactive |  |  |
| CCCCCCCCCCCCCCCCC | inactive | inactive |  |  |
| C/C=C/c1ccc(O)c(OC)c1 | inactive | inactive |  |  |
| CCCSc1ccc2nc(NC(=O)OC)[nH]c2c1 | inactive | inactive |  |  |
| CCCCN=C(N)N=C(N)N | inactive | inactive |  |  |
| Cc1ccc(N/N=c2\c(=O)cc/c(=N\Nc3ccc(S(=O)(=O)O)cc3)c2=O)c(C)c1 | inactive | inactive |  |  |
| CCCC(=O)O[C@]1(C(=O)COC(=O)CC)CC[C@H]2[C@@H]3CCC4=CC(=O)CC[C@]4(C)[C@H]3[C@@H](O)C[C@@]21C |  |  | 9.89% [at 18.9 µM] (inactive) | -7.63% [at 18.9 µM] (inactive) |
| COc1ccc(C)cc1[N+](=O)[O-] | inactive | inactive |  |  |
| C=CC(=O)CC | inactive | inactive |  |  |
| O=C1C(=O)c2ccccc2C(O)=C1C1CCC(c2ccc(Cl)cc2)CC1 (configuration not stated) | inactive | inactive |  |  |
| Cc1ccc2c(c1)OCC(=O)CO2 | inactive | inactive |  |  |

| Structure (SMILES) | Potency [1] | Potency [2] | viability change, negative = cytotoxic [1] | activity change, negative = cytotoxicity [2] |
| --- | --- | --- | --- | --- |
| CN(C)CCN1CCOCC1 | inactive | inactive |  |  |
| C1CC(COCC2CO2)CCC1COCC1CO1 (configuration not stated) | inactive | inactive |  |  |
| CCCCOCCOCCOCc1cc2c(cc1CCC)OCO2 | inactive | inactive |  |  |
| CC1CN(c2cc3c(cc2F)c(=O)c(C(=O)O)cn3-c2ccc(F)cc2F)CCN1 (configuration not stated) |  |  | 0.301% [at 8.39 µM] (inactive) | -0.163% [at 8.39 µM] (inactive) |
| CC(C)CC(C)(O)C#CC(C)(O)CC(C)C (configuration not stated) | inactive | inactive |  |  |
| CCCCN(CCCC)CCCOC(=O)c1ccc(N)cc1 | inactive | inactive |  |  |
| Clc1nnc(Cl)c2ccccc12 | inactive | inactive |  |  |
| O=C(O)CO | inactive | inactive |  |  |
| CN(C)CCCN1c2ccccc2Sc2ccccc21 | inactive | inactive |  |  |
| CNC(=O)c1c(I)c(NC(=O)CCCCC(=O)Nc2c(I)c(C(=O)O)c(I)c(C(=O)NC)c2I)c(I)c(C(=O)O)c1I | inactive | inactive |  |  |
| CC(C)OC=O | inactive | inactive |  |  |
| CCCCCCCCCCCCCCCCCCCl |  |  | -1.12% [at 8.39 µM] (inactive) | -6.8% [at 8.39 µM] (inactive) |
| CC(C)(COC(=O)c1ccccc1)COC(=O)c1ccccc1 | inactive | inactive |  |  |
| O=c1c(-c2ccc(O)cc2)coc2cc(O)ccc12 | inactive | inactive |  |  |
| Cc1ccc2c(Cl)cc(Cl)c(O)c2n1 | inactive | inactive |  |  |
| [O-][n+]1cccc(/C(Cl)=N/OC[C@@H](O)CN2CCCCC2)c1 | inactive | inactive |  |  |
| Nc1nc2ccc(OC(F)(F)F)cc2s1 | inactive | inactive |  |  |
| C1CNCCN1 | inactive | inactive |  |  |
| CCOc1ccc2ccccc2c1C(=O)N[C@@H]1C(=O)N2[C@@H]1SC(C)(C)[C@@H]2C(=O)O | inactive | inactive |  |  |
| C=C(C)CS(=O)(=O)O | inactive | inactive |  |  |
| CCCCCCCCCC(=O)OC | inactive | inactive |  |  |
| CCCCC1(COC(=O)CCC(=O)O)C(=O)N(c2ccccc2)N(c2ccccc2)C1=O | inactive | inactive |  |  |
| O=C(CCN1CCN(CCO)CC1)N1c2ccccc2Sc2ccc(C(F)(F)F)cc21 | inactive | inactive |  |  |
| Cc1ccccc1C(N)=O | inactive | inactive |  |  |

| Structure (SMILES) | Potency [1] | Potency [2] | viability change, negative = cytotoxic [1] | activity change, negative = cytotoxicity [2] |
| --- | --- | --- | --- | --- |
| CC(C)(CC(=O)O)C(=O)O | inactive | inactive |  |  |
| NCc1ccccc1Sc1ccccc1CO | inactive | inactive |  |  |
| N[C@H]1C(O)O[C@H](CO)[C@@H](O)[C@@H]1O (some centres not stated) | inactive | inactive |  |  |
| NC(=O)Nc1ccccc1 | inactive | inactive |  |  |
| [O-][n+]1ccc(Cl)cc1 | inactive | inactive |  |  |
| CCCCCC(=O)CC | inactive | inactive |  |  |
| CCC=O | inactive | inactive |  |  |
| CCCN(CCC)C(=O)C(CCC(=O)O)NC(=O)c1ccccc1 (configuration not stated) | inactive | inactive |  |  |
| CCCCCCC[N+](CC)(CC)CCCCc1ccc(Cl)cc1 | inactive | inactive |  |  |
| C=CC(=O)Nc1cc2c(Nc3ccc(F)c(Cl)c3)ncnc2cc1OCCCN1CCOCC1 | inactive | inactive |  |  |
| C=C(C)CCO | inactive | inactive |  |  |
| COCCOC(=O)C1=C(C)NC(C)=C(C(=O)OC(C)C)C1c1cccc([N+](=O)[O-])c1 (configuration not stated) | inactive | inactive |  |  |
| CC(Cc1ccc(O)c(O)c1)C(C)Cc1ccc(O)c(O)c1 (configuration not stated) | inactive | inactive |  |  |
| C[C@@H]1CC[C@@]2(OC1)O[C@H]1C[C@H]3[C@@H]4CC[C@H]5C[C@@H](O)CC[C@]5(C)[C@H]4CC(=O)[C@]3(C)[C@H]1[C@@H]2C |  |  | 0.912% [at 8.39 µM] (inactive) | -1.47% [at 8.39 µM] (inactive) |
| O=C(O)c1ccc(Cl)c(Cl)c1 | inactive | inactive |  |  |
| CC(=O)Oc1ccc(C2(c3ccc(OC(C)=O)cc3)C(=O)Nc3ccccc32)cc1 | inactive | inactive |  |  |
| Cc1cccc(C)c1NC(=O)c1ccccc1C(=O)O | inactive | inactive |  |  |
| CCC(=O)C(=O)CC | inactive | inactive |  |  |
| CN1CCC[C@@H]1c1cccnc1 | inactive | inactive |  |  |
| CCCOC(=O)c1ccc(C(=O)OCCC)nc1 | inactive | inactive |  |  |
| CCC(=O)CC | inactive | inactive |  |  |
| CC/C=C1/OC(=O)c2ccccc21 | inactive | inactive |  |  |
| O=[N+]([O-])c1ccc(Cl)cc1Cl | inactive | inactive |  |  |
| CC(C)NCC(O)c1cc(O)cc(O)c1 (configuration not stated) | inactive | inactive |  |  |

| Structure (SMILES) | Potency [1] | Potency [2] | viability change, negative = cytotoxic [1] | activity change, negative = cytotoxicity [2] |
| --- | --- | --- | --- | --- |
| CC(=O)Nc1c(I)c(NC(C)=O)c(I)c(C(=O)O)c1I | inactive | inactive |  |  |
| O=C(Cl)c1cccc([N+](=O)[O-])c1 | inactive | inactive |  |  |
| Nc1ccc2cc3ccccc3cc2c1 | inactive | inactive |  |  |
| Cc1ccc(C)c(C)c1 | inactive | inactive |  |  |
| Oc1ccc(C(c2ccc(O)cc2)C(Cl)(Cl)Cl)cc1 | inactive | inactive |  |  |
| O=S(=O)(O)c1cc(Cl)c(Cl)cc1Cl | inactive | inactive |  |  |
| CC1=CC(=O)CCC1 | inactive | inactive |  |  |
| CC(C)C[P+](C)(CC(C)C)CC(C)C | inactive | inactive |  |  |
| CC(C)c1cccc(C(C)C)c1NC(=O)NS(=O)(=O)c1cc(C(C)(C)O)co1 | inactive | inactive |  |  |
| C=CCCCCCCCCCCCCCCCC |  |  | -4.37% [at 8.39 µM] (inactive) | -18.5% [at 8.39 µM] (inactive) |
| CC(=O)O[C@]1(C(C)=O)CC[C@H]2[C@@H]3C[C@H](C)C4=CC(=O)CC[C@]4(C)[C@H]3CC[C@@]21C | inactive | inactive |  |  |
| Cn1c(=O)c2c(ncn2CC(O)CO)n(C)c1=O (configuration not stated) | inactive | inactive |  |  |
| NCCNCCNCCNCCN | inactive | inactive |  |  |
| CN(C)CCOC(=O)COc1ccc(Cl)cc1 | inactive | inactive |  |  |
| OCCCC1CCCCC1 | inactive | inactive |  |  |
| O=C(CS)Nc1ccccc1 | inactive | inactive |  |  |
| O=[N+]([O-])c1ccc2ncccc2c1 | inactive | inactive |  |  |
| COc1cc(C=C2CCC/C(=C\c3ccc(O)c(OC)c3)C2=O)ccc1O | inactive | inactive |  |  |
| CC(C)c1ccc(C=O)cc1 | inactive | inactive |  |  |
| O=S(=O)(c1ccc(OCc2ccccc2)cc1)c1ccccc1O | inactive | inactive |  |  |
